# Results filed as inconclusive are left out. Calls of active or inactive are those of the source. Calls follow the shape of the full dose curve.
# Experiment: qHTS assay to identify small molecule agonists of the hypoxia (HIF-1) signaling pathway - cell viability counter screen (AID 1224844); also: nearly all actives have a fitted effect of over 50% in size
# Settings: HRE-bla ME-180 viability, CellTiter-Glo luminescence, 17 h; series mostly up to 76.8 µM; activity change, negative = cytotoxicity: at the top concentration
# Text: National Center for Advancing Translational Sciences [NCATS]
# NIH Chemical Genomics Center [NCGC]
# U.S. Environmental Protection Agency [EPA]
# National Institutes of Environmental Health Sciences [NIEHS]
# National Toxicology Program [NTP]
# U.S. Food and Drug Administration [FDA]
# Hypoxia-inducible factor-1 (HIF-1) is the major hypoxia-regulated transcription factor that controls cellular responses to low oxygen concentration. HIF-1 is composed of two subunits: hypoxia responsive HIF-1-alpha and constitutively expressed HIF-1-beta, which is also known as aryl hydrocarbon receptor nuclear translocator. During hypoxic conditions, HIF-1-alpha heterodimerizes with HIF-1-beta and translocates into the nucleus where the HIF-1 complex binds to the hypoxia-response element (HRE) and activates expression of target genes such as VEGF (vascular endothelial growth factor). The HIF-1 pathway is essential to normal growth and development, and is involved in the pathophysiology of cancer, inflammation, and ischemia.
# Using a beta-lactamase reporter-gene under control of the hypoxia response element, a cell-based assay [CellSensor(TM) HRE-bla ME-180 from Life Technologies, Carlsbad, CA] was used to measure hypoxia-induced signaling. Tox21 10K library compounds were measured for their ability to induce the reporter gene activity. The cytotoxicity of the Tox21 compound library against HRE-bla ME-180 cell line was tested in parallel by measuring cell viability using CellTiter-Glo assay (Promega, Madison, WI) in the same assay wells.
# Tox21 Assay Protocol Summary:
# HRE-bla ME-180 cells were dispensed at 2,000 cells per well in 6 uL of assay medium containing 0.5% dialyzed FBS into black wall/clear-bottom 1536-well plates using a Multidrop Combi (Thermo Scientific, Waltham, MA) dispenser. After the assay plates were incubated at 37C and 5% CO2 for 5 hrs, 23 nL of compounds dissolved in DMSO, positive controls or DMSO only was transferred to each well of the assay plate using a Pintool station (Kalypsys, San Diego, CA). The assay plates were incubated at 37C and 5% CO2 for 17 hrs. One uL of LiveBLAzerTM B/G FRET substrate (CCF4-AM) (Life Technologies) was added to each well using a Flying Reagent Dispenser (FRD, Aurora Discovery, San Diego, CA). After 2 hr incubation at room temperature, fluorescence intensity (405 nm excitation, 460 nm and 530 nm emissions) was measured using an Envision plate reader (PerkinElmer, Shelton, CT). For cytotoxicity, 4 ul/well of CellTiter-Glo reagent was added into the assay plates using an FRD. After 30 min incubation at room temperature, the luminescence intensity was measured using a ViewLux plate reader (PerkinElmer).
# % is scaled to controls: 0 for no effect and ±100 for the full control effect; potency is read from the fitted curve at half-maximal effect.
SMILES,"activity change, negative = cytotoxicity",Potency
CC(=O)/C=C/C1C(C)=CCCC1(C)C (stereo not given),-15.2% (inactive),
CCOC(=O)C1=NN(c2ccccc2)C(=O)C1,-1.36% (inactive),
CCOC(=O)CC(=O)c1cc(F)c(Cl)nc1Cl,2.33% (inactive),
O=C(O)Cc1cc(I)c(Oc2ccc(O)c(I)c2)c(I)c1,,38.9 µM (active)
Nc1nc(N)c(-c2ccccc2)s1,4.04% [at 35.3 µM] (inactive),
CC(Cc1cccc(C(F)(F)F)c1)NCCOC(=O)c1ccccc1 (stereo not given),-4.82% [at 35.3 µM] (inactive),
O=C1c2cccc(O)c2C(=O)c2c(O)cc(CO)cc21,-4.4% (inactive),
CCCCCCCCCC(=O)OCC,-0.509% (inactive),
C=C(C)C(=O)OCCOc1ccccc1,16.6% (inactive),
NCc1ccccc1,5.6% (inactive),
CCCCCc1ccc(N)cc1,8.62% (inactive),
Cn1c(N)nc2nc[nH]c2c1=O,4.8% (inactive),
CC(C)CC=O,0.798% (inactive),
CC(=O)NCCCS(=O)(=O)O,11.7% [at 35.3 µM] (inactive),
CC(CN)CCCN (stereo not given),9.36% (inactive),
CCCCCCCCCCCCCCCC(=O)OC/C=C(C)/C=C/C=C(C)/C=C/C1=C(C)CCCC1(C)C,-2.83% (inactive),
C=CC(C)(CCC=C(C)C)OC(=O)c1ccccc1 (stereo not given),-10.3% (inactive),
CC[C@@H]1C[C@H](N(Cc2cc(C(F)(F)F)cc(C(F)(F)F)c2)C(C)=O)c2cc(C(F)(F)F)ccc2N1C(=O)OC(C)C,0.361% (inactive),
NC[C@H]1O[C@H](O[C@H]2[C@H](O)[C@@H](O[C@H]3O[C@H](CO)[C@@H](O)[C@H](N)[C@H]3O)[C@H](N)C[C@@H]2N)[C@H](O)[C@@H](O)[C@@H]1O,-8.41% [at 6.97 µM] (inactive),
CCOc1cc(OCC)c(C(=O)CCC(=O)O)cc1OCC,6.03% [at 35.3 µM] (inactive),

SMILES,"activity change, negative = cytotoxicity",Potency
CCN(CC)C(C)=O,0.806% (inactive),
CC(=O)SCc1ccco1,-0.95% (inactive),
CCCCC(CC)(CO)CO,-1.62% (inactive),
Cl/C(=C\n1cncn1)c1ccc(Cl)cc1Cl,12.1% [at 35.3 µM] (inactive),
CCC(=O)OC(C)(C)C1CC=C(C)CC1 (stereo not given),-11.2% (inactive),
CC(C)NCC(O)COc1ccc(CC(N)=O)cc1 (stereo not given),10.2% (inactive),
CN(C)CCCNCCCN,-15% (inactive),
CC(C)(C)c1cc(O)c(C(C)(C)C)cc1O,-6.5% (inactive),
Cc1cc(NC(=O)C(=O)O)cc(C)c1Oc1ccc(O)c2c1CCC2,-4.78% (inactive),
CCOc1ccc2[nH]cc(C(=O)NCc3ccccc3)c(=O)c2n1,14.6% (inactive),
C=C(C)C(=O)OC(C)C,10.4% (inactive),
OC(CCN1CCCCC1)(c1ccccc1)C1CCCCC1 (stereo not given),-14.5% [at 35.3 µM] (inactive),
c1ccc(-c2nc[nH]c2-c2ccccc2)cc1,-5.28% [at 35.3 µM] (inactive),
NC1CCN(c2nc3c(cc2F)c(=O)c(C(=O)O)cn3-c2ccc(F)cc2F)C1 (stereo not given),7.51% [at 35.3 µM] (inactive),
CC1=CCC(C(C)C)C=C1 (stereo not given),1.67% (inactive),
CN1CCN(C2=Nc3cc(Cl)ccc3Nc3ccccc32)CC1,-2.25% [at 35.3 µM] (inactive),
CCCCCCCCCCCCCCCCCBr,2.27% [at 15.8 µM] (inactive),
CCCCCCCCC(CO)CCCCCC (stereo not given),-0.955% (inactive),
CCN1CCC[C@H]1CNC(=O)c1c(OC)ccc(Br)c1OC,1.57% [at 35.3 µM] (inactive),
N=C(N=C(N)N)N1CCOCC1,-2.45% [at 35.3 µM] (inactive),
